Screening data deposited in PubChem BioAssay by several laboratories.
tim10-1 inh: growth inhibitors of tim10-1 mutant yeast; S. cerevisiae tim10-1 ts strain growth, BacTiter-Glo, 24 h; inhibition, % at 20 µM; 2.2% of 330,000 active;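 active = inhibition of at least 40%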;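 note: mutant grown at 25 °C; 0% = DMSO wells with yeast and 100% = wells holding no yeast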
tim23-1 inh: inhibits growth of tim23-1 mutant yeast; S. cerevisiae tim23-1 growth, BacTiter-Glo luminescence, 24 h; inhibition, % at 20 µM; 1.3% of 330,000 active; AID 463212;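 active = growth inhibition of the mutant yeast at or above 50%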;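 note: temperature-sensitive mutant grown at 25 °C; plate controls were DMSO-treated mutant yeast for no effect and medium wells lacking yeast for full effect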
NALP1 yeast inh: blocks the NALP1 inflammasome reconstituted in yeast | 0.61% of 280,000 active | S. cerevisiae NALP1/ASC/caspase-1 growth, X-gal OD620, 72 h | inhibition, % at 10 µM; in the data active = inhibition mostly above about 24%, no sharp cut-off; inactive = mostly below about 32%
TIM10 inh: TIM10 yeast growth inhibition | inhibition, % at 10 µM | S. cerevisiae TIM10 strain growth, BacTiter-Glo luminescence, 24 h | 1.4% of 330,000 active | AID 463195;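 active = inhibition of 40% or more at the single tested concentration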;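 note: wild-type TIM10 isogenic control strain grown at permissive 25 °C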
V-ATPase pHluor: alters yeast V-ATPase proton transport | S. cerevisiae, pHLuorin cytosolic pH fluorescence | AID 504577 | response, % at 10 µM | 0.37% of 350,000 active; in the data active = response mostly above about 7.3%, no sharp cut-off; inactive = mostly below about 5.4%; note: actives read high
NLRP3 yeast inh: NALP3 inhibition in yeast | Yeast reconstituted NLRP3/ASC/caspase-1, beta-gal luminescence, 24 h | inhibition, % at 10 µM | 0.39% of 330,000 active;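 active = inhibition of 50% or more; inactive = inhibition below 50%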;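 note: plate controls were induced DMSO wells for no effect and uninduced yeast grown without galactose for full effect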
tim10-1 confirm: confirmation of tim10-1 mutant yeast growth inhibitors | inhibition, % at 20 µM | S. cerevisiae tim10-1 ts strain growth, BacTiter-Glo, 24 h | shares compounds with tim10-1 inh | 56% of 7,400 active | AID 463213;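 active = inhibition of yeast growth at or above a set limit in either of two repeat tests at 20 µM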;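 note: tim10-1 mutant grown at permissive 25 °C to find synthetic lethal compounds; 0% = DMSO yeast wells and 100% = medium wells without yeast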
tim10 confirm: confirmation of TIM10 yeast growth inhibitors. shares compounds with TIM10 inh. S. cerevisiae tim10 strain growth, BacTiter-Glo luminescence, 24 h. inhibition, % at 10 µM. 63% of 4,600 active. AID 463215;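 active = inhibition of yeast growth at or above a set limit in either of two replicates at 10 µM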;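 note: this counterscreen used the strain with wild-type TIM10; 0% = yeast with DMSO and 100% = medium wells lacking yeast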
* = called active by the depositor. Only some compounds are listed: those with a hit (about 4.2% of all), similar ones and a draw of the others.

How did CCOC(=O)c1c(C)[nH]c(=S)c(C#N)c1-c1ccc(OC)cc1 do in these assays?
tim10-1 inh: 32; tim23-1 inh: 13; NALP1 yeast inh: 3; TIM10 inh: 14; V-ATPase pHluor: 1; NLRP3 yeast inh: 1

How did CCOc1ccc2[nH]c3nc(SCC(=O)NCC4CCCO4)nnc3c2c1 (centres undefined) do in these assays?
tim10-1 inh: -6; tim23-1 inh: 1; NALP1 yeast inh: 0; TIM10 inh: 11; V-ATPase pHluor: -1; NLRP3 yeast inh: 11

How did CC(=O)c1ccc(-c2ccccc2[C@H]2[C@H]3C=CC[C@@H](C)[C@@H]3C(=O)N2Cc2ccccc2)cc1 do in these assays?
tim10-1 inh: 45*; tim23-1 inh: 38; NALP1 yeast inh: 0; TIM10 inh: 43*; NLRP3 yeast inh: -1; tim10-1 confirm: 30*; tim10 confirm: 28

What do the screens show for `Cc1ccc(COc2ccc(Br)cc2/C=N/O)cc1`?
tim10-1 inh: 51*; tim23-1 inh: 34; NALP1 yeast inh: 17; TIM10 inh: 46*; V-ATPase pHluor: 2; NLRP3 yeast inh: 13; tim10-1 confirm: 26; tim10 confirm: 1

What do the screens show for `COc1ccc(-c2cc(C(=O)N3CCN(C(c4ccccc4)c4ccccc4)CC3)no2)cc1`?
tim10-1 inh: 59*; tim23-1 inh: 37; NALP1 yeast inh: -9; TIM10 inh: 69*; V-ATPase pHluor: -1; NLRP3 yeast inh: 11; tim10-1 confirm: 63*; tim10 confirm: 54*

Results for CCC(C)C(=O)Nc1nc(C)c(-c2csc(Nc3ccc(Cl)cc3)n2)s1 (centres undefined) ?
tim10-1 inh: 40*; tim23-1 inh: 41; NALP1 yeast inh: 11; TIM10 inh: 44*; V-ATPase pHluor: 0; NLRP3 yeast inh: 7; tim10-1 confirm: 24; tim10 confirm: 30

What do the screens show for `Cc1ccsc1C(=O)NC(C)c1ccccc1` (centres undefined)?
tim10-1 inh: -15; tim23-1 inh: -17; NALP1 yeast inh: 15; TIM10 inh: -16; V-ATPase pHluor: 1; NLRP3 yeast inh: 0

What do the screens show for `Cc1cc(C)cc(N2C(=O)CC(Sc3ncn[nH]3)C2=O)c1` (centres undefined)?
tim10-1 inh: 45*; tim23-1 inh: 43; NALP1 yeast inh: 58*; TIM10 inh: 41*; V-ATPase pHluor: 3; NLRP3 yeast inh: 29; tim10-1 confirm: 35*; tim10 confirm: 32*

Results for COC(=O)c1ccccc1NC(=S)NC(=O)COc1ccccc1Cl ?
tim10-1 inh: 42*; tim23-1 inh: 34; NALP1 yeast inh: 11; TIM10 inh: 42*; V-ATPase pHluor: -4; NLRP3 yeast inh: 23; tim10-1 confirm: 24; tim10 confirm: 32

What do the screens show for `COc1ccc(NC(=O)CN(C)C(=O)CSc2nc3ccccc3s2)cc1`?
tim10-1 inh: 8; tim23-1 inh: 8; TIM10 inh: -1; V-ATPase pHluor: -3; NLRP3 yeast inh: 21

Results for O=C(N1CCN=C1SCc1cccnc1)C12CC3CC(CC(C3)C1)C2 ?
tim10-1 inh: 45*; tim23-1 inh: 45; NALP1 yeast inh: -3; TIM10 inh: 45*; V-ATPase pHluor: 13; NLRP3 yeast inh: 2; tim10-1 confirm: 40*; tim10 confirm: 47*

What do the screens show for `CCOc1ccc(CSCCNC(=S)Nc2ccccc2)cc1`?
tim10-1 inh: 42*; tim23-1 inh: 45; NALP1 yeast inh: 40; TIM10 inh: 47*; V-ATPase pHluor: -2; NLRP3 yeast inh: 48; tim10-1 confirm: 20; tim10 confirm: -40

Results for CSc1nc2ccc(S(=O)(=O)N(C)C)cc2s1 ?
tim10-1 inh: 12; tim23-1 inh: 1; NALP1 yeast inh: -15; TIM10 inh: -4; V-ATPase pHluor: 2; NLRP3 yeast inh: 47

What do the screens show for `Cc1ccc(S(=O)(=O)N/N=C\C=C\c2ccccc2)cc1`?
tim10-1 inh: 13; tim23-1 inh: 25; NALP1 yeast inh: 20; TIM10 inh: 9; V-ATPase pHluor: 6; NLRP3 yeast inh: 3

How did CCOc1ccc(N2C(=O)CC(N)C2=O)cc1 (centres undefined) do in these assays?
tim10-1 inh: 73*; tim23-1 inh: 40; NALP1 yeast inh: 94*; TIM10 inh: 72*; V-ATPase pHluor: 4; NLRP3 yeast inh: 30; tim10-1 confirm: 69*; tim10 confirm: 70*
